# Compounds with a hit are over-represented: about 8.2% of the library has one in this group of screens.
# ELG1 DNA repair – inhibitors of ELG1-dependent DNA repair in HEK293T cells; HEK293T ELG1-luciferase reporter, luminescence, 16 h; DNA damage induced by 5-fluorouridine; AID 504467; 330,000 compounds, 2.3% hits; Potency, µM (highest dose often 46.1 µM), hits mostly inhibitors; note: nearly all actives have a fitted effect of over 55% in size
#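 Reporter activity after DNA damage by 5-fluorouridine is monitored. Compound-treated cells incubate 16 hr at 37 °C, then ONE-Glo is added for 30 min before luminescence reading.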
# MCF10A rerep – inducers of DNA re-replication in MCF 10A breast cells. MCF 10A DNA re-replication, Hoechst nuclear intensity, 48 h. Potency, µM (top dose mostly 46.1 µM), usual class: activators. 350,000 compounds, 2.9% hits. AID 624296; note: nearly all actives have a fitted effect of over 50% in size
# KB-3-1 cytotox – KB-3-1 parental cell cytotoxicity. KB-3-1 viability, CellTiter-Glo ATP luminescence, 72 h. Potency, µM (highest dose often 46.1 µM), most hits filed as cytotoxic. 400,000 compounds, 1.4% hits. AID 1347075; note: nearly all actives have a fitted effect of over 60% in size
#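 Cytotoxicity measured as CellTiter-Glo luminescence after 72 h at 37 C. Compound titrations were pinned onto drug-naive KB-3-1 parental adenocarcinoma cells grown in DMEM with 10% FBS, and normalized data fitted to concentration-response curves.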
# SW480 rerep – inducers of DNA re-replication in SW480 colon cancer cells; AID 624297; 340,000 compounds, 1.8% hits; SW480 DNA re-replication, Hoechst DNA content imaging, 48 h; Potency, µM (titrated, usually from 46.1 µM), hits mostly activators; note: nearly all actives have a fitted effect of over 55% in size
#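 SW480 cells exposed to compounds for 48 hr at 37 C, 5% CO2, then Hoechst-stained 40 min. Nuclear DNA content imaged by fluorescence scanning (405 nm excitation, 500-530 nm emission); re-replication scored as increased high-intensity nuclei.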
# KB-V1 MDR tox – kills drug-selected multidrug resistant KB-V1 cells; KB-V1 MDR cells viability, CellTiter-Glo, 72 h; Potency, µM (top dose mostly 46.1 µM), hits mostly cytotoxic; 400,000 compounds, 3.4% hits; AID 1347076; note: nearly all actives have a fitted effect of over 60% in size
#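 KB-V1, DMEM (no phenol red) + 10% FBS; cpd pin-transferred, titration series; 72 h, 37 degrees C; CellTiter-Glo, luminescence. Data normalized, curve-fit.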
# Numbers stand for hits; - = inactive; ? = inconclusive; . = not tested or not shown; [ ] = remark or other dose. Calls come from the whole dose curve; as a rule, active = well fitted curve in the direction sought with a large enough effect; inconclusive = small, poorly fitted or top-dose-only effect, or another doubt; inactive = no such curve, though single readings can be large; an effect the other way counts as inactive or inconclusive.
SMILES,ELG1 DNA repair,MCF10A rerep,KB-3-1 cytotox,SW480 rerep,KB-V1 MDR tox
Cc1ccc(C#N)c(SCc2nnc(-c3ccc(Cl)cc3)o2)n1,?,0.73µM,-,2.3µM,12µM
O=C(Cn1cc(COc2ccc3ccc(=O)oc3c2)nn1)c1ccc(O)cc1,.,-,-,-,-
CN1CCC(Nc2ncc3ncnc(Nc4ccc(F)c(Cl)c4)c3n2)CC1,.,3.3µM,.,13µM,.
Cc1cc(C(=O)N2CCC(C(N)=O)CC2)c(C)o1,-,-,-,16µM,-
Cc1cccc(/C=C/c2onc(C)c2S(=O)(=O)N2CCC(C(=O)N3CCCCCC3)CC2)c1,?,-,-,?,-
Nc1cccnc1S(=O)(=O)c1cccc(C(F)(F)F)c1,.,-,-,2.9µM,-
Cc1ccc(NS(=O)(=O)c2ccc(C(=O)NCCCN3CCCC3=O)cc2)cc1,-,-,-,-,-
COc1ccc(/C=N\NC(=O)c2c(C)nc3ccc(Br)cn23)cc1,-,?,?,2.31µM,?
COc1ccc2oc(=O)c(-c3csc(Nc4ccc(O)cc4)n3)cc2c1,9.2µM,4.1µM,?,?,?
COc1ccc(NC(=S)Nc2ccc3c(c2)c(=O)n(C)n3-c2ccccc2)cc1,.,.,-,.,-
O=C(Nc1cccc(NC(=O)c2ccco2)c1)c1ccc([N+](=O)[O-])cc1,12µM,-,-,-,-
Cc1[nH]c2ccccc2c1C(=O)C(C)Sc1nc2ccccc2c(=O)n1Cc1cccnc1 (centres undefined),.,.,-,.,-
COc1ccc(-c2ccc(CCC(=O)O)n2-c2ccc(Cl)cc2C)cc1,.,.,-,.,-
C[n+]1cccc(C2C(C#N)=C(N)Oc3c2ccc2ccccc32)c1 (centres undefined),-,?,?,18.4µM,?
CC1CCCC(NC(=O)/C=C/c2c(F)cccc2Cl)C1C (centres undefined),.,-,-,-,-
CC(=O)N1N=C2c3ccccc3CCC2C1c1ccc(F)cc1 (centres undefined),?,?,?,-,?
Cc1ccc(C(c2sc3nc(-c4ccco4)nn3c2O)N2CCCC2)cc1 (centres undefined),.,.,-,.,-
Cc1noc(C)c1COc1ccc(C(=O)NNC(=O)c2ccccc2)cc1,-,21µM,4.6µM,13µM,7.3µM
CC(=O)c1cccc(NC(=O)c2cc(=O)[nH]c3ccccc23)c1,-,-,-,-,-
CC(C)c1ccc(Nc2nc3c(S(=O)(=O)c4ccc(Br)cc4)nnn3c3ccsc23)cc1,.,.,-,.,-
O=C(OCC(=O)N1CCN(C(=O)c2ccco2)CC1)c1cc(-c2cccc(Br)c2)nc2ccccc12,16µM,?,-,-,16µM
Cc1nc2c(C)cccn2c1C(=O)c1ccccc1,-,-,?,-,25.9µM
CCOC(=O)C1=C(C)NC(C)=C(C(=O)OCC)C1c1cccc([N+](=O)[O-])c1,.,.,-,.,?
CC(C)OC(=O)C(NC(=O)c1ccccc1)=C1CCCCC1,-,-,-,-,21µM
O=C(Nc1cc(C(F)(F)F)ccc1Cl)C(NCc1ccccc1)c1ccccc1 (centres undefined),-,?,-,?,21µM
SMILES,ELG1 DNA repair,MCF10A rerep,KB-3-1 cytotox,SW480 rerep,KB-V1 MDR tox
OC[C@H]1O[C@H](c2nc(-c3nc(-c4cccs4)no3)cs2)C[C@@H]1O,.,.,-,.,-
CC(C)CNC(=O)c1cccc(NC(=O)COc2ccc([N+](=O)[O-])cc2)c1,21µM,-,-,-,-
CC(Oc1ccc2c3c(c(=O)oc2c1)CCC3)C(=O)NCCCn1ccnc1 (centres undefined),-,-,-,?,?
O=S(=O)(c1ccccc1)c1ncc(C(F)(F)F)cc1Cl,?,6.3µM,-,?,-
C=CCn1c(-c2cccs2)nc2ccccc21,-,-,-,-,-
CCOC(=O)C1CCCN(CC(=O)Nc2c(C(=O)OC)[nH]c3ccc(Cl)cc23)C1 (centres undefined),20.6µM,-,-,-,-
C/C(=N\NC(=O)C(C)n1nc(C)c([N+](=O)[O-])c1C)c1ccccc1O (centres undefined),-,?,?,4.6µM,2.3µM
CCCCCn1c(N2CCN(c3cccc(Cl)c3)CC2)nc2c1c(=O)[nH]c(=O)n2C,23µM,?,?,-,-
CC(C(=O)NCC(=O)Nc1ccc(F)c(F)c1F)N1CCN(Cc2ccc(C#N)cc2)CC1 (centres undefined),-,-,-,-,13µM
CC(=O)NC(C)(c1ccccc1)c1nc(-c2cccc(C(F)(F)F)c2)cs1 (centres undefined),.,.,-,.,-
CCOc1ccc(NC(=O)C(c2ccccn2)N(C(=O)CCl)c2ccc(OC)cc2)cc1 (centres undefined),?,-,-,?,?
CC(NC1=CC(=O)c2cccnc2C1=O)C(O)c1ccccc1 (centres undefined),.,3.7µM,8.2µM,12µM,15µM
CCc1ccc(-n2c(SCC(=O)NC3CCS(=O)(=O)C3)nc3ccccc3c2=O)cc1 (centres undefined),-,-,-,-,-
CCOC(=O)C1=C(C)OC(N)=C(C#N)C1c1cccs1 (centres undefined),-,-,-,-,-
CC(C)COc1cccc(C(=O)Nc2cc(S(=O)(=O)N3CCOCC3)ccc2N2CCCC2)c1,.,-,-,-,18µM
CCOC(=O)c1cccc(NS(=O)(=O)c2cc3c(cc2C)NC(=O)CO3)c1,.,.,-,.,-
COc1ccc(OC)c(S(=O)(=O)N2CCC(C(=O)Nc3ccccc3)CC2)c1,-,-,?,?,-
O=C(CSc1nnc(-c2cccs2)n1Cc1ccco1)Nc1ccc2c(c1)OCO2,15µM,-,-,-,-
CCOC(=O)c1c(NC(=O)CSc2nnc(Cc3ccccc3)o2)sc(C(C)=O)c1C,?,-,-,-,18µM
CN1CCN(S(=O)(=O)c2ccc(Cc3ccc(S(=O)(=O)N4CCN(C)CC4)cc3)cc2)CC1,?,21µM,-,-,-
CCn1c(O)c(C=Nc2ccccc2)n(-c2ccccc2)c1=S,-,-,5.8µM,-[9.22 µM],?
CCCc1cc(=O)[nH]c(SC(C)C(=O)N2c3ccccc3CC2C)n1 (centres undefined),-,-,-,-,-
C#CCOCCOCCOCCNc1nc(N2CCN(C(=O)Cn3cc(CCCCN)nn3)CC2)nc(N2CCN(C(=O)[C@H](Cc3ccc(O)cc3)n3cc(CCO)nn3)CC2)n1,.,3.7µM,-,-[9.22 µM],-
CCN(CC)S(=O)(=O)c1cccc(C(=O)/C=C2/N(C)c3ccccc3C2(C)C)c1,?,18.4µM,-,20.6µM,-
CCN(CC)c1ncnc2c1ncn2[C@H]1CN(Cc2ccc3c(c2)OCO3)C[C@@H](CO)O1,.,.,-,.,-
COc1cccc(S(=O)(=O)Nc2ccc3c(c2)C(=O)N(C)C[C@H](OC)[C@H](C)CN(Cc2ccccc2F)[C@@H](C)CO3)c1,.,.,?,.,15µM
Cc1cccc(OCCCCCn2ccnc2)c1C,?,-,?,-,-
O=C(NCC1COCCO1)c1cc(COc2c(F)cccc2F)on1 (centres undefined),?,-,-,-,-
COC(=O)c1ccccc1NC(=O)N1c2ccccc2Sc2ccccc21,-,8.2µM,?,-,-
C=C(C)COc1ccc(-c2n[nH]c(C)c2-c2ccc(OC)cc2)c(O)c1,-,21µM,?,?,?
